Results taken from PubChem BioAssay (Tox21).
Results filed as inconclusive are left out. Active and inactive are the calls of the source. Calls come from the whole dose curve; as a rule, active = well fitted curve in the direction sought with a large enough effect in the repeat runs; inconclusive = weak or mixed curves; inactive = no such curve, though single readings can be large; an effect the other way counts as inactive or inconclusive.

Legend:
[1] = A CellTox Green Cytotoxicity Assay to monitor cytotoxicity in HEK293 cells - 8 hour (AID 1224884); note: nearly all actives have a fitted effect of over 35% in size; note: potency is the fitted concentration of half-maximal effect; for cytotoxicity increase: % is set by controls: 0 for no effect and ±100 for the full control effect
Outline: (§1)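 HEK293 cells, 600/well, were preincubated 5 hours and then exposed to compounds at 37 C for up to 40 hours. A cell-impermeant cyanine dye staining dead-cell DNA was read by fluorescence at 0, 8, 16, 24, 32 and 40 h time points.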

[2] = qHTS RealTime-Glo MT Cell Viability Assay in HepG2 cells - 16 hour (AID 1224885); note: nearly all actives have a fitted effect of over 50% in size; note: potency is the fitted concentration of half-maximal effect; for activity change, negative = cytotoxic: % is set by controls: 0 for no effect and ±100 for the full control effect
Outline: (§2)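 Compound treatment began 5 h after plating HepG2 cells (600/well) with NanoLuc luciferase and prosubstrate. Plates stayed at 37 C for 40 h; luminescence was captured at six time points, 0 h through 40 h.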

[3] = qHTS RealTime-Glo MT Cell Viability Assay in HEK293 cells - 8 hour (AID 1224887); note: nearly all actives have a fitted effect of over 50% in size; note: potency is the fitted concentration of half-maximal effect
Outline: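 600 cells/well were plated with the nonlytic NanoLuc/prosubstrate reagent, pre-incubated 5 h, then given 23 nL of compound in DMSO. Incubation at 37 C for 40 h, with luminescence from viable-cell-reduced substrate read repeatedly from 0 h.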

[4] = A CellTox Green Cytotoxicity Assay to monitor cytotoxicity in HEK293 cells - 16 hour (AID 1224888); note: nearly all actives have a fitted effect of over 35% in size; note: potency is the fitted concentration of half-maximal effect; for activity change: % is set by controls: 0 for no effect and ±100 for the full control effect
Outline: as §1

[5] = A CellTox Green Cytotoxicity Assay to monitor cytotoxicity in HepG2 cells - 8 hour (AID 1224890); note: nearly all actives have a fitted effect of over 45% in size; note: potency is the fitted concentration of half-maximal effect; for cytotoxicity increase: % is set by controls: 0 for no effect and ±100 for the full control effect
Outline: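 HepG2 cells, 600/well, preincubated 5 h with CellTox Green dye, then exposed to Tox21 compounds in DMSO at 37 C for up to 40 h. Dead-cell DNA fluorescence read at the indicated time point.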

[6] = qHTS assay to identify small molecule antagonists of the estrogen receptor alpha (ER-alpha) signaling pathway using the BG1 cell line in the presence of 0.1 nM 17-beta-estradiol - cell viability counter screen (AID 1259241); note: nearly all actives have a fitted effect of over 40% in size; note: potency is the fitted concentration of half-maximal effect
Outline: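 Following 5 days in phenol red-free medium with charcoal-stripped serum, VM7Luc4E2 cells received test compounds alongside 0.1 nM 17beta-estradiol (final) at 37C for 22 hr. Live cells were then quantified via protease-substrate fluorescence.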

[7] = qHTS assay to identify small molecule antagonists of the androgen receptor (AR) signaling pathway using the MDA cell line in the presence of 0.5 nM R1881 - cell viability counter screen (AID 1259242); note: nearly all actives have a fitted effect of over 45% in size; note: potency is the fitted concentration of half-maximal effect
Outline: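 MDA-kb2 cells (MMTV-luciferase, AR/GR responsive) were treated with compounds plus 0.5 nM R1881 (final) for 16 hr at 37C, 0% CO2. Viability was then read in the same wells as live-cell protease fluorescence (CellTiter-Fluor, 30 min).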

[8] = qHTS RealTime-Glo MT Cell Viability Assay in HepG2 cells - 0 hour (AID 1224889); note: % is set by controls: 0 for no effect and ±100 for the full control effect; nearly all actives have a fitted effect of over 50% in size
Outline: as §2

[9] = qHTS RealTime-Glo MT Cell Viability Assay in HEK293 cells - 24 hour (AID 1224886); note: potency is the fitted concentration of half-maximal effect; nearly all actives have a fitted effect of over 50% in size
Outline: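 Quantitative high-throughput screen of the Tox21 10K library in HEK293: cells and RealTime-Glo reagents plated together, compound added at 5 h, luminescence monitored through 40 h at 37 C.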

Cc1cc(Nc2ccc(O)cc2)ccc1N
inactive: Potency [1] | Potency [4] | Potency [5]
active: Potency [2] 48.8 µM | Potency [3] 21.8 µM | Potency [6] 27.2 µM | Potency [7] 48.3 µM

CC(C)(C)CC(C)(C)c1ccccc1O
active: Potency [1] 39.1 µM | Potency [4] 39.1 µM
inactive: Potency [2] | Potency [8] | Potency [6] | Potency [7]

COc1cc(C(=O)NS(=O)(=O)c2ccccc2C)ccc1Cc1cn(C)c2ccc(NC(=O)OC3CCCC3)cc12
inactive: Potency [1] | Potency [2] | Potency [3] | Potency [4] | Potency [8] | Potency [5] | Potency [6] | Potency [7]

O=C(NO)c1ccccc1
inactive: Potency [2] | Potency [3] | Potency [8] | Potency [6] | Potency [7]

CN1CCN(C2Cc3ccccc3Sc3ccc(Cl)cc32)CC1 (centres undefined)
active: Potency [1] 19 µM
inactive: Potency [3] | Potency [8] | Potency [6]

CCCCCCCC/C=C\CCCCCCCC(=O)N(C)CC(=O)O
inactive: Potency [2] | Potency [8] | Potency [5] | Potency [6] | Potency [7]
active: Potency [1] 38.9 µM | Potency [4] 24.5 µM

COc1cc(C(C)C)c2c(c1)S(=O)(=O)N(COc1cc(=O)n3cccc(OCCN4CCCCC4)c3n1)C2=O
inactive: cytotoxicity increase [1] -6.14% [at 15.8 µM] | activity change, negative = cytotoxic [2] -16.4% [at 15.8 µM] | activity change [4] 2.2% [at 15.8 µM, stronger effect = higher value] | activity change, negative = cytotoxicity [8] -4.58% [at 15.8 µM] | cytotoxicity increase [5] 14.9% [at 15.8 µM] | activity change, negative = cytotoxicity [6] -4.33% [at 19 µM] | viability change, negative = cytotoxic [7] -2.69% [at 19 µM]

O=C1Nc2ccc(Cl)cc2[C@@](C#CC2CC2)(C(F)(F)F)O1
inactive: Potency [8] | Potency [6] | Potency [7]
active: Potency [9] 23.9 µM

CCCCCCCCCCOCC(O)CN (centres undefined)
active: Potency [2] 16.9 µM | Potency [9] 23.9 µM | Potency [3] 23.9 µM | Potency [4] 26.8 µM | Potency [5] 26.8 µM
inactive: Potency [6]

CC(C)C(=O)OCc1ccccc1
inactive: Potency [2] | Potency [8] | Potency [6] | Potency [7]

COC(=O)C1=C(C)NC(C)=C(C(=O)OCCCN2CCC(c3ccccc3)(c3ccccc3)CC2)C1c1cccc([N+](=O)[O-])c1 (centres undefined)
inactive: Potency [1] | Potency [4] | Potency [8] | Potency [5] | Potency [6]
active: Potency [9] 10.7 µM | Potency [3] 16.9 µM

Cc1cc2c(C(C)C)c(O)c(O)c(C=O)c2c(O)c1-c1c(C)cc2c(C(C)C)c(O)c(O)c(C=O)c2c1O
inactive: Potency [8] | Potency [5] | Potency [6]
active: Potency [4] 16.9 µM
